From PubChem BioAssay
Unmarked numbers belong to inactive results. Active and inactive are the calls of the source. Cut-off read from the data, not from the text of the source, unless noted: active = inhibition above about 30%; inactive = the rest.

Key:
[1] = target: Nuclear receptor coactivator 3 (Homo sapiens) (UniProt Q9Y6Q9); experiment: SRC3 coactivator transcriptional activity inhibitors, confirmation, cell-based, luminescence, quadruplicate (AID 588792;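 active = mean inhibition over 43.08%, the solvent-only control mean plus 3 SD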;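 note: 0% = DMSO treated cells and 100% = gossypol at 36 µM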); conditions: HEK293 GAL4-SRC3 luciferase reporter, at 3.6 µM, stronger effect = higher value
Nuclear receptor coactivator 3 (Homo sapiens), sequence (Q9Y6Q9 whole entry, looked up, the tested form may be a part): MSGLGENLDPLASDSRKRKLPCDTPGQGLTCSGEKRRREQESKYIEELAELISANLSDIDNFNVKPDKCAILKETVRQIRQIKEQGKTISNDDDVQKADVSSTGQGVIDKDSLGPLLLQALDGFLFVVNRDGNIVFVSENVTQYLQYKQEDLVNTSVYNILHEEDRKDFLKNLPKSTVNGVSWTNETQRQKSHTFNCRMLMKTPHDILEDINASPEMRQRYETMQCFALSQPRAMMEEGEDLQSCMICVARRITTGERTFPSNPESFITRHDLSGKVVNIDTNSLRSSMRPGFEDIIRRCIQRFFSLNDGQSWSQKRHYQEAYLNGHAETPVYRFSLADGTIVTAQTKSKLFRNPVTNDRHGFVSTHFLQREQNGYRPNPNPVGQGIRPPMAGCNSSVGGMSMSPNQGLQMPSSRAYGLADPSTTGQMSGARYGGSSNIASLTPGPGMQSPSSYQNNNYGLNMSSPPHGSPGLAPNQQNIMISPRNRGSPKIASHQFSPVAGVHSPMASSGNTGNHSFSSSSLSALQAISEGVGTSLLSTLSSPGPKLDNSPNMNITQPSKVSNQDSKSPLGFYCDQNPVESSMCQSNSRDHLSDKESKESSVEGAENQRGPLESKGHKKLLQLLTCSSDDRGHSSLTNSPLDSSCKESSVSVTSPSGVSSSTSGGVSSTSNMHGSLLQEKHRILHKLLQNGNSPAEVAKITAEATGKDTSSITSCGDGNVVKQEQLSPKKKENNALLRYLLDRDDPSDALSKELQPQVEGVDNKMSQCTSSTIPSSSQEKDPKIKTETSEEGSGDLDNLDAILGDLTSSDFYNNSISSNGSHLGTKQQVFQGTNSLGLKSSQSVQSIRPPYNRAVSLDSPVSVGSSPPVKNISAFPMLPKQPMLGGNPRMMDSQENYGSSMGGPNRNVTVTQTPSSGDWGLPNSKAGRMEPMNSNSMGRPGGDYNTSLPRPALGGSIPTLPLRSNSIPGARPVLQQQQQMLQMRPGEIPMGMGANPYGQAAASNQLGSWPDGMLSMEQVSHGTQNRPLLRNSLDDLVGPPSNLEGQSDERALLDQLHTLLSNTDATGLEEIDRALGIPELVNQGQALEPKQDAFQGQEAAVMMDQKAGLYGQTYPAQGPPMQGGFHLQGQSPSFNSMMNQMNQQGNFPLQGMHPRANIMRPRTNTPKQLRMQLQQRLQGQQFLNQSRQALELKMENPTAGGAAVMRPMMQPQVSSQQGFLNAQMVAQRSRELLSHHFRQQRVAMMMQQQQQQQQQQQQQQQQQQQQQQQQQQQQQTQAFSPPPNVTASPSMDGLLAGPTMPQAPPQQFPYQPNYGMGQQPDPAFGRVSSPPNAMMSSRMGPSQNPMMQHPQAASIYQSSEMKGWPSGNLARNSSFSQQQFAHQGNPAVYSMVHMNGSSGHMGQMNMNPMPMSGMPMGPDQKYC

[2] = system: transactivating tegument protein VP16 (Human herpesvirus 1), Gal4-VP16 luciferase reporter; experiment: VP16 transactivation inhibitors, counter-screen for SRC3 inhibitor project, cell-based, luminescence, high throughput (AID 588794); conditions: mammalian cells, VP16-driven luciferase reporter luminescence; at 3.6 µM; stronger effect = higher value

## COc1cc(C2C(C#N)=C(SC)NC3=C2C(=O)CCC3)ccc1O (stereo not given)
[1]
  inhibition: 20.9%
[2]
  inhibition: 14.7%

## COc1ccccc1N1CCN(C(=O)C2CCCN(S(=O)(=O)c3ccc4c(c3)CCCN4C(C)=O)C2)CC1 (stereo not given)
[1]
  inhibition: -12.2%
[2]
  inhibition: 8.25%

## O=C(CNc1cccc2ccccc12)N/N=C/c1ccc[nH]1
[1]
  inhibition: 7.38%
[2]
  inhibition: 5.09%

## COc1ccc(OC)c(C2C3=C(CCCC3=O)NC3=C2C(=O)CCC3)c1
[1]
  inhibition: 4.98%
[2]
  inhibition: -6.31%

## CCOC(=O)C1=CCN(S(=O)(=O)c2ccc(C)cc2)C1c1cccc(Cl)c1 (stereo not given)
[1]
  inhibition: 15.1%
[2]
  inhibition: 6.03%

## COc1ccc(CNC(=O)[C@H](Cc2ccccc2)NC(=O)C2CCN(C(=O)[C@H](C)N)CC2)cc1
[1]
  inhibition: 12.2%
[2]
  inhibition: -2.01%

## C=CCSc1nc2ccccc2n1C(=O)/C=C/c1cc(OC)c(OC)c(OC)c1
[1]
  inhibition: -6.27%
[2]
  inhibition: -10.3%

## Cc1cc(C)c2nc3nc(C)cc(C)c3c(N)c2c1
[1]
  inhibition: 24.5%
[2]
  inhibition: 57.9% (active)

## CC1(C)CC2(CC(c3ccccc3F)c3cc(Cl)c(O)cc3O2)NC(=S)N1 (stereo not given)
[1]
  inhibition: 16.6%
[2]
  inhibition: 6.57%

## COc1ccc2c(=O)c3c(=O)n(CCc4ccccc4)c(C(C)C)nc3oc2c1
[1]
  inhibition: 4.29%
[2]
  inhibition: 17.5%

## CN(C)c1ccc(C=c2c3cc([N+](=O)[O-])ccc3n3c2cc(-c2ccccc2)[n+]3C)cc1
[1]
  inhibition: 38.4%
[2]
  inhibition: 56.7% (active)

## COc1ccc(C)cc1NS(=O)(=O)c1ccc(NC(=O)CN(c2cc([N+](=O)[O-])ccc2C)S(C)(=O)=O)cc1
[1]
  inhibition: 58.6% (active)
[2]
  inhibition: -20%

## O=S(=O)(c1ccccc1)c1nc(Nc2cccc(O)c2)sc1Cl
[1]
  inhibition: -4.35%
[2]
  inhibition: 0.89%

## O=C1N=c2ccccc2=C1c1sc(=O)[nH]c1O
[1]
  inhibition: -3.29%
[2]
  inhibition: 2.71%

## CCCn1c(C)cc(C(=O)COc2ccc(C)nc2[N+](=O)[O-])c1C
[1]
  inhibition: 11.3%
[2]
  inhibition: 6.56%

## CCOc1cc(N2CCOCC2)c(OCC)cc1NC(=O)c1cc(-c2ccco2)nc2ccccc12
[1]
  inhibition: 17.5%
[2]
  inhibition: 8.51%

## CC1CCc2c(sc(NC(=O)c3ccco3)c2C(=O)O)C1 (stereo not given)
[1]
  inhibition: 18.1%
[2]
  inhibition: 36.3% (active)

## CCCCNC1C(CC)C(CCC)C(C#N)(C#N)C1(C#N)C#N (stereo not given)
[1]
  inhibition: 3.79%
[2]
  inhibition: 20%

## CC1CC(C)CN(c2nc(NCc3ccco3)nc(N)c2[N+](=O)[O-])C1 (stereo not given)
[1]
  inhibition: 9.73%
[2]
  inhibition: 9.4%

## C/C(=N\NC(=O)c1c(C)nc2ccccn12)c1ccc(O)cc1O
[1]
  inhibition: 52.7% (active)
[2]
  inhibition: 55.2% (active)

## O=C(NCCNc1ccc([N+](=O)[O-])cc1C(F)(F)F)c1cccc(F)c1
[1]
  inhibition: 15.4%
[2]
  inhibition: 12.6%

## Cc1cccc(C)c1NC(=O)c1ccc(-c2ccc(Cl)cc2Cl)o1
[1]
  inhibition: 28.4%
[2]
  inhibition: 23%

## CCCCNC(=O)c1onc(CSc2cc(C)cc(C)c2)c1C(=O)NCCCC
[1]
  inhibition: 7.83%
[2]
  inhibition: 4.86%

## COc1cccc(N2CCN(CC(=O)Nc3ccccc3C(=O)NCc3ccccc3)CC2)c1
[1]
  inhibition: -32.3%
[2]
  inhibition: 7.53%

## Cc1cccc(NC(=O)c2cnn(C)c2)c1C
[1]
  inhibition: -2.28%
[2]
  inhibition: -8.45%

## CC(=O)c1cccc(NC(=O)c2cc(S(=O)(=O)N3CCOCC3)cs2)c1
[1]
  inhibition: 2.71%
[2]
  inhibition: 1.82%

## COc1cc(/C=C/c2cc(C(F)(F)F)[nH]c(=O)n2)cc(OC)c1OC
[1]
  inhibition: 16.9%
[2]
  inhibition: 40.6% (active)

## Cc1cccc(N2C(=O)c3cccnc3C2=O)c1
[1]
  inhibition: 3.71%
[2]
  inhibition: -4.38%

## Cc1cc(C)nc(/N=C(\N)Nc2ccccc2-c2ccccc2)n1
[1]
  inhibition: -12%
[2]
  inhibition: 13.4%

## N#CCc1c[nH]c2ccc([N+](=O)[O-])cc12
[1]
  inhibition: 24%
[2]
  inhibition: 20%

## COc1cc(OC)cc(-c2nn[nH]n2)c1
[1]
  inhibition: -10.5%
[2]
  inhibition: -1.27%

## COc1ccc(C(=O)Nc2nc(-c3ccccn3)cs2)cc1S(=O)(=O)N1CCOCC1
[1]
  inhibition: 18.3%
[2]
  inhibition: -11.1%

## COc1ccccc1C(CNc1ccc(S(=O)(=O)N2CCCC2)cc1[N+](=O)[O-])N(C)C (stereo not given)
[1]
  inhibition: 23.9%
[2]
  inhibition: 24.9%

## C/C(=N\NC(=S)Nc1cc(S(=O)(=O)N2CCOCC2)ccc1Cl)c1ccccc1F
[1]
  inhibition: 31.8%
[2]
  inhibition: 28.8%

## O=C(Cc1ccccc1)NNC(=O)Nc1cccc(Cl)c1
[1]
  inhibition: 10.6%
[2]
  inhibition: -0.2%

## CC(C)(CC(=O)O)CC(=O)Nc1ccc(Oc2ccc(C(C)(C)C)cc2)nc1
[1]
  inhibition: 3.47%
[2]
  inhibition: 0.08%

## CN(Cc1cccc(F)c1)C(=O)C1CC(=O)N(Cc2ccco2)C1 (stereo not given)
[1]
  inhibition: -0.39%
[2]
  inhibition: -6.54%

## CCOC(=O)CN(C(=O)COc1nc(C)cc(C)c1C#N)c1ccc(Cl)cc1
[1]
  inhibition: 4.25%
[2]
  inhibition: 1.1%

## CC(=O)c1cc(CC=C(C)C)c(O)c(CC=C(C)C)c1O
[1]
  inhibition: 4.99%
[2]
  inhibition: -4.39%

## Cc1nn(C)c(C)c1CN(C)C(=O)c1cnn2c1NC(c1ccccc1)CC2C(F)(F)F (stereo not given)
[1]
  inhibition: 21.2%
[2]
  inhibition: 3.17%

## C=CC[C@@H](CC(=O)NCCO)C(=O)NC[C@H](OC(=O)[C@@H](CC=C)Cc1ccc(F)cc1)c1ccccc1
[1]
  inhibition: 16.2%
[2]
  inhibition: 2.08%

## CC#CC[N+](C)(C)CCCCCCCCCC
[1]
  inhibition: 4.4%
[2]
  inhibition: 16.9%

## Cc1[nH]c2ccccc2c1C(=O)CN1C(=O)NC2(CC(C)CC(C)(C)C2)C1=O (stereo not given)
[1]
  inhibition: 11.9%
[2]
  inhibition: -5.15%

## CCc1ccc(NC(=O)c2cnc(N3CCN(c4ccccn4)CC3)c3ccccc23)cc1
[1]
  inhibition: 18.1%
[2]
  inhibition: 42% (active)

## COc1cc(C(=O)N/N=C/c2coc3ccc(Cl)cc3c2=O)ccc1O
[1]
  inhibition: 24.2%
[2]
  inhibition: 15.9%

## CCn1c(C)nc2cc(C(=O)N/N=C(\C)c3ccc(OC)cc3O)ccc21
[1]
  inhibition: 24.6%
[2]
  inhibition: 8.7%

## COc1ccc2nc(C)cc(SCC(=O)N/N=C/c3ccc(O)cc3O)c2c1
[1]
  inhibition: 24.1%
[2]
  inhibition: 18.7%

## Cc1ccnc(OC(C(=O)O)C(OCc2ccccc2)(c2ccccc2)c2ccc(C(F)(F)F)cc2)n1 (stereo not given)
[1]
  inhibition: 8.84%
[2]
  inhibition: 12.4%

## O=C(Nc1ncc(Cc2ccc(C(F)(F)F)cc2)s1)c1ccc(-c2cccc([N+](=O)[O-])c2)o1
[1]
  inhibition: 0.3%
[2]
  inhibition: 44.4% (active)

## Cc1ccc2[nH]c(C(=O)N/N=C/c3ccccc3O)c(C)c2c1
[1]
  inhibition: 65.9% (active)
[2]
  inhibition: 67.7% (active)

## CCN(CC)C(=O)c1[nH]cnc1C(=O)N[C@@H](CCCCNC(=O)OC(C)(C)C)C(=O)OC(C)(C)C
[1]
  inhibition: 3.8%
[2]
  inhibition: -3.67%

## CCC1C(=O)NCCN1C(=O)c1ccc2nc(Cc3ccc(OC)cc3)oc2c1 (stereo not given)
[1]
  inhibition: -2.02%
[2]
  inhibition: -0.9%

## O=C(c1cc2sccc2n1Cc1ccccc1)N1CCN(c2nc3ccccc3s2)CC1
[1]
  inhibition: 2.32%
[2]
  inhibition: 35.9% (active)

## CCc1nc(Nc2ccc3nccnc3c2)c2oc3ccccc3c2n1
[1]
  inhibition: 5.99%
[2]
  inhibition: 13.6%

## COc1cc(/C=C2/SC(=S)N(c3ccccc3)C2=O)ccc1Oc1nc(N2CCOCC2)nc(N2CCOCC2)n1
[1]
  inhibition: 4.82%
[2]
  inhibition: -7.44%

## NCCCn1c(C(=O)c2cc(Cl)c(N)c(Cl)c2)c2ccc([N+](=O)[O-])cc2[n+]1[O-]
[1]
  inhibition: 26.8%
[2]
  inhibition: 9.54%

## COC(=O)c1ccc(NC(=O)Cn2c(-c3nonc3N)nc3ccccc32)cc1
[1]
  inhibition: 17%
[2]
  inhibition: 3.85%

## Nc1cccc2c1C(=O)N(C(=O)c1cccc(S(=O)(=O)N3CCCCCC3)c1)C2=O
[1]
  inhibition: 1.95%
[2]
  inhibition: -5.22%

## O=C(NCc1ccccc1)c1c(Cl)nc(Cl)c(Cl)c1Cl
[1]
  inhibition: 42.1%
[2]
  inhibition: 21.9%

## O=C1CC(=O)OC(c2ccc([N+](=O)[O-])cc2)O1
[1]
  inhibition: 26.8%
[2]
  inhibition: 40.5% (active)

## O=C(Nc1ccccc1C(=O)Nc1nnc(C(F)(F)F)s1)c1ccccc1Cl
[1]
  inhibition: 12.3%
[2]
  inhibition: 11%

## COc1cccc(/C=N/Nc2ncnc(Cl)c2N)c1O
[1]
  inhibition: 78.1% (active)
[2]
  inhibition: 71.7% (active)

## COc1cc(/C=C(/C(=O)c2cccs2)c2nc3ccccc3[nH]2)cc(OC)c1O
[1]
  inhibition: 31.4%
[2]
  inhibition: 12.1%

## COc1ccc(-n2nc(C(=O)NCC(=O)NCC3COc4ccccc4O3)c3ccccc3c2=O)cc1OC (stereo not given)
[1]
  inhibition: -4.76%
[2]
  inhibition: -7.63%

## CC1CCc2sc3ncnc(N4CCOCC4)c3c2C1 (stereo not given)
[1]
  inhibition: 32.5%
[2]
  inhibition: 29.8% (active)

## CCCc1[nH]nc2c1C(c1ccc(Br)s1)C(C#N)=C(N)O2 (stereo not given)
[1]
  inhibition: 8.21%
[2]
  inhibition: 25.7%

## COc1ccccc1OCC(=O)NNC(=O)C1CCN(c2ncnc3sc(C)c(C)c23)CC1
[1]
  inhibition: 3.67%
[2]
  inhibition: 0.76%

## C=C[C@@H]1c2c(F)cccc2N(S(=O)(=O)c2ccc(C)cc2)[C@H](c2ccc(OC(C)=O)cc2)C1(C#N)C#N
[1]
  inhibition: 10.4%
[2]
  inhibition: 3.61%

## O=C(NNC(=S)NCc1ccccc1)c1ccc2c(c1)OCO2
[1]
  inhibition: -11.1%
[2]
  inhibition: -11.7%

## Nc1ccccc1-c1ccc([N+](=O)[O-])cc1
[1]
  inhibition: 5.58%
[2]
  inhibition: 33.1% (active)
